In PubChem BioAssay (NCI) one finds growth data, which are given here for 39 compounds.

The panel holds about 83,000 compounds, 20% with a hit somewhere; the sample as a whole holds those more often.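 Compound tested at a single concentration for 48 hours in 96-well plates; a percent growth value below 10 was scored as active.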 The source made the active and inactive calls.

In this assay the test system is SNB-19 CNS. Nature of the assay: NCI-60 one-dose screen, 48 h (100 = growth as untreated, 0 = no growth, -100 = all killed). As to conditions: 10 µM unless noted.
`CC(C)(C)c1ccc(Cn2cc(CSc3nc4ccccc4s3)nn2)cc1`: the growth is 89.8% (inactive). In the case of `CCN1CCN(Cc2ccc(Cc3ncc(F)c(-c4cc(F)c5nc(C)n(C(C)C)c5c4)n3)nc2)CC1`, the growth was 47.8% (inactive). The same measure for `CC(=O)NCC(=O)N1[C@@H]2CC[C@H]1c1ccc(Nc3ncc(C(F)(F)F)c(NC4CCC4)n3)cc12`: 73.9% [2.5 µM] (inactive). On to `O=C(NOCCO)c1cc(CN2OCCCC2=O)c(F)c(F)c1Nc1ccc(I)cc1F`, for which the growth is 51.8% (inactive).

For `CC(C)CC(=O)Nc1n[nH]c2c1CN(C(=O)C1CCN(C)CC1)C2(C)C`, the growth was 11.5% (inactive). Consider `Cc1ccc(N)cc1CN1C(=O)c2ccccc2C1=O`, for which the growth is 102% (inactive). With `COCc1c(-c2ccc(NC(=O)Nc3cc(C(F)(F)F)ccc3F)c(F)c2)c2c(N)ncnn2c1CN1CCOCC1`, the growth is -14.9% (active). The value for `O=C(CNc1nc2ccccc2s1)Nc1ccc(-c2nc3ccccc3s2)cc1` was 100% (inactive); that for `N#CC[C@H](C1CCCC1)n1cc(-c2ncnc3[nH]ccc23)cn1` was 90.7% (inactive). On to `C=CC(=O)Nc1cc2c(Nc3ccc(F)c(Cl)c3)ncnc2cc1C#CC(C)(C)N1CCN(C)CC1`, for which the growth is -98.9% (active). Take `CC(=O)C1=C(C)NC(SCc2nnc(-c3ccc(C)cc3)o2)=NC1c1ccc(F)cc1` (centres undefined): the growth is 94.1% (inactive).

For `CNC(=O)c1ccc(Nc2ncc(C(F)(F)F)c(NCc3nccnc3N(C)S(C)(=O)=O)n2)cc1`, the growth is 7.45% (active). For `C/C=C/C=N/NC(=S)Nc1ccccc1`, the growth was 102% (inactive). For `COc1cc(N2CCC(N(C)C)CC2)ccc1Nc1ncc(Cl)c(Nc2ccccc2P(C)(C)=O)n1`, the growth was 14.9% (inactive). As for `CN1CCN(CCCOc2cccc3nc(Nc4ccc(Cl)c(C(F)(F)F)c4)ccc23)CC1`, the growth was 20.8% (inactive). The same measure for `C#Cc1cccc(Nc2ncnc3cc(OC)c(OCCCCCCC(=O)NO)cc23)c1`: 7.79% (active); for `Cc1ccc(-n2nc(C(C)(C)C)cc2NC(=O)NCc2cc(F)ccc2Oc2ccc3c(cnn3CCO)c2)cc1`: 48.1% (inactive); for `Cn1ccnc1C(=O)/C=C/c1ccc(CC(=O)Nc2ccc(Br)cc2)cc1`: 11.4% (inactive). On to `Cc1[nH]n(C(N)=S)c(=O)c1N=Nc1ccc(S(=O)(=O)Nc2ccncn2)cc1`, for which the growth is 99.8% (inactive). The value for `Cc1[nH]c(/C=C2\C(=O)Nc3ccc(F)cc32)c(C)c1C(=O)NC[C@H](O)CN1CCOCC1` was 96.7% (inactive). The value for `Cn1ncc(Cl)c1-c1cc(C(=O)N[C@H](CN)Cc2cccc(F)c2)sc1Cl` was 9.05% (active); that for `Cn1cc(-c2ncnc3ccc(-c4cnc(Cl)c(NS(C)(=O)=O)c4)cc23)c2ccccc21` was 27.7% (inactive). The value for `O=[N+]([O-])c1cc(Br)cc2c1[nH]c1ccc(Br)cc12` was 81.1% (inactive).

Turning to `COc1ccc2c(OCc3nnc4ccc(-c5ccccc5)nn34)ccnc2c1`, the growth is 106% [2.5 µM] (inactive). In the case of `CC(=O)O[C@]1(C)C[C@H](O)[C@]2(O)C=CO[C@H](O[C@@H]3O[C@H](CO)[C@@H](O)[C@H](O)[C@H]3O)[C@@H]21`, the growth is 99.6% (inactive). For the compound `COc1cc2cc(NCc3ccc(F)cc3)nc(C)c2cc1OC`, the growth was 43.8% (inactive).

On to `O=C(Nc1nc2cccc(-c3ccc(CN4CCS(=O)(=O)CC4)cc3)n2n1)C1CC1`, for which the growth is 48% (inactive).

As to `N#Cc1c(-c2ccc(Cl)cc2)csc1NC(=O)Nc1cccc(C(F)(F)F)c1`, the growth is 12.1% (inactive). As to `O=C(c1ccc(/C=C/c2n[nH]c3ccccc23)cc1)N1CCNCC1`, the growth was 68.7% (inactive).

With `Cc1cnc(Nc2ccc(OCCN3CCCC3)cc2)nc1Nc1cccc(S(=O)(=O)NC(C)(C)C)c1`, the growth was 21.3% (inactive). The same measure for `CO[C@H]1C[C@@H]2CC[C@@H](C)[C@@](O)(O2)C(=O)C(=O)N2CCCC[C@H]2C(=O)O[C@H]([C@H](C)C[C@@H]2CC[C@@H](OCCO)[C@H](OC)C2)CC(=O)[C@H](C)/C=C(\C)[C@@H](O)[C@H](OC)C(=O)[C@H](C)C[C@H](C)\C=C/C=C/C=C/1C`: 49.5% (inactive); for `COc1cc(F)c(F)c(Nc2ccc(I)cc2F)c1NS(=O)(=O)C1(C[C@H](O)CO)CC1`: 43% (inactive); for `Nc1ccc(S(=O)(=O)O)c2cc(S(=O)(=O)O)cc(O)c12`: 105% (inactive). As to `COc1cc2ncnc(Nc3ccc(F)c(Cl)c3)c2cc1NC(=O)/C=C/CN1CCCCC1`, the growth was -47.5% (active).

`COc1ccc(C(=O)N2c3ccccc3Sc3ccccc32)c(F)c1`: the growth is 35.8% (inactive). The same measure for `O=S1(=O)OC(c2ccc(O)c(Cl)c2)(c2ccc(O)c(Cl)c2)c2ccccc21`: 103% (inactive); for `C[C@H](NC(=O)c1c(N)nn2cccnc12)c1cc2cccc(C#Cc3cnn(C)c3)c2c(=O)n1-c1ccccc1`: 39.3% (inactive). Take `Cc1cc(O)cc(-c2c(-c3ccnc(-c4cccnc4)c3)cnn2C)c1`: the growth was 96.4% (inactive). The same measure for `CN1CCN(CCOc2cc(OC3CCOCC3)c3c(Nc4c(Cl)ccc5c4OCO5)ncnc3c2)CC1`: 54.6% (inactive).
